Data reported in article PMC7819943, “Rice protein-binding microarrays: a tool to detect cis-acting elements near promoter regions in rice”.
Whole data set: some 68,000 sequences, median “fluorescence intensity (a.u.)” near 9,100, cut for the highest 2% near 16,000. What follows is part of a selection rich in the highest values, with near analogues and random picks from the rest.

What follows are sequences tested against OsWRKY34 (Oryza sativa, UniProt Q0JBA9 1-250) (assay: protein-binding microarray (RPBM); PBS, 2% BSA, 51.3 ng/ul salmon testes DNA, 50 uM zinc acetate, 200 nM TF, 25 C, 1 h; high values mean tight binding). Settings: protein: recombinant; tags: N-terminal polyhistidine and DsRed monomer fusion (pET32a); label: CyDye5-dUTP incorporated in the synthesized complementary strand; 3' TTTTT single-stranded linker to array surface; dsDNA, one strand shown.
How it was run: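 Using Ni–NTA, transcription factors fused N-terminally to polyhistidine and DsRed were purified after expression in E. coli BL21-CodonPlus. These were incubated at 200 nM with a blocked, double-stranded custom Agilent array for 1 h at 25 °C in a buffer containing 50 µM zinc acetate, and the array was washed. The binding signal is per-feature fluorescence intensity (arbitrary units) on an Axon 4000B scanner.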

Sequence of OsWRKY34 (Q0JBA9 entry or part of it): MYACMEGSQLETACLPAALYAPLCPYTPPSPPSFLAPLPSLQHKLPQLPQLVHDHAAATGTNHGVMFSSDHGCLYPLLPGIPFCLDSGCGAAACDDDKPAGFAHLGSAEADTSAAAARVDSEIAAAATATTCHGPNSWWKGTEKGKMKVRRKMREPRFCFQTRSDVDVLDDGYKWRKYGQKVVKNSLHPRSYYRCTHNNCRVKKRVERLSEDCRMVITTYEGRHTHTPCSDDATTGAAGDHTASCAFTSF

Sequence	binding signal
TCGCCTATCTCTCTATCTCTTTCGCCACCGCTTGCCTCTCCGGAGTCACCTAGTGCAG	9030 fluorescence intensity (a.u.)
GCCAATTTTTTCTCCTCACATCTATTTTACCCTATTATTCCGGAGTCACCTAGTGCAG	8390 fluorescence intensity (a.u.)
TAATTCATGGTTGGTTTTTAATTATATTTCCCTCCTTAAACGGAGTCACCTAGTGCAG	9580 fluorescence intensity (a.u.)
ATTTCTGCAGACCCATTTTGCTTTTGAAACACTGCTGATTCGGAGTCACCTAGTGCAG	9790 fluorescence intensity (a.u.)
GCTAGGTCAACTTTGCTCTCAGCTCTCGCTCCCGATGCCACGGAGTCACCTAGTGCAG	9760 fluorescence intensity (a.u.)
GTCTACTTGTTTGGTGTAATTTATTTTTTTTCTTTCGCTTCGGAGTCACCTAGTGCAG	9740 fluorescence intensity (a.u.)
CAGGGTTTGGATGTGGATATGGTTTCTTCAAGGGTATTTTCGGAGTCACCTAGTGCAG	16400 fluorescence intensity (a.u.)
AGTTAATCCTTGTTAAACTTTGGTTTCAAAACAATTTCCCCGGAGTCACCTAGTGCAG	65500 fluorescence intensity (a.u.)
GACCAACCAAAACCTCCGATCACCTTGTCCCGTACTGAAACGGAGTCACCTAGTGCAG	11000 fluorescence intensity (a.u.)
CAAGGAGGGAGTTGATGGTGGGATTGATCATGGGAGTTATCGGAGTCACCTAGTGCAG	8560 fluorescence intensity (a.u.)
CCACCTGCTCGCCGTCGACGCCGCCCTCGCCATCTTCAATCGGAGTCACCTAGTGCAG	12800 fluorescence intensity (a.u.)
CCACCCTTTTTCTCTGCTTCCAGTGTACGTTTTCGAATAACGGAGTCACCTAGTGCAG	9880 fluorescence intensity (a.u.)
GGGTGGGAGGGAGGGAGTACATGGTAAGGCCATTCAACAGCGGAGTCACCTAGTGCAG	20200 fluorescence intensity (a.u.)
GGTTATTATATCTACAAAATTCTTGCACACCTCAGCAATGCGGAGTCACCTAGTGCAG	8090 fluorescence intensity (a.u.)
TGTGGGTGGGGTTATTTTTTCTTCGTTTTCCTATTTACGACGGAGTCACCTAGTGCAG	15700 fluorescence intensity (a.u.)
ACCATCCAGCGCGTAACCGATTCCCTGTACATTCGGCCGCCGGAGTCACCTAGTGCAG	9080 fluorescence intensity (a.u.)
TGTTGTCGTCGTCCCTCTTCCTTTCCTTTCCTTTCCTTGCCGGAGTCACCTAGTGCAG	8870 fluorescence intensity (a.u.)
ATGTTTTTATGCTGCATTCCCCATGTGTGTTTCCTTCTAACGGAGTCACCTAGTGCAG	19600 fluorescence intensity (a.u.)
TGTGTGAGATTTTTGCATGTTTTTGTTGTGTTTGTTCATACGGAGTCACCTAGTGCAG	8580 fluorescence intensity (a.u.)
ACTATTACTTCTATTTTCTAGTATTTTTTTTTGTTTCTCTCGGAGTCACCTAGTGCAG	13500 fluorescence intensity (a.u.)
GCCCCATCCACCGCACCACACGTCTCTTTTTTTCGCGACTCGGAGTCACCTAGTGCAG	14600 fluorescence intensity (a.u.)
TAAGTTGTTTGACTTTTTTTCTAGTCAAACTTGTCTGAGTCGGAGTCACCTAGTGCAG	17000 fluorescence intensity (a.u.)

Sequence	binding signal
CCTTGACCGTTCCCAGAAAGGTTGACCGTTGTCCGTCACTCGGAGTCACCTAGTGCAG	9240 fluorescence intensity (a.u.)
ACGGCACCTCATAGATTATTCCGTCCGTTCCAACAACCTCCGGAGTCACCTAGTGCAG	8320 fluorescence intensity (a.u.)
GAGGTGGTGGAGGAGGAGGCCAGGGGTTCGTTGGCGGCGGCGGAGTCACCTAGTGCAG	8840 fluorescence intensity (a.u.)
TCCTTCCCTAAATGTTTGACGCCGTTGACTTTTTTAAACACGGAGTCACCTAGTGCAG	16600 fluorescence intensity (a.u.)
CCTCGACCTCTCGCTACTCCAGGCGCCGCCCCATCAGATGCGGAGTCACCTAGTGCAG	8200 fluorescence intensity (a.u.)
CTCCCGCCGTCTCCGTCACCGTCTACCGTTTGCTCCAGTGCGGAGTCACCTAGTGCAG	9530 fluorescence intensity (a.u.)
ACCATCAAGTTCTGCTTTTCTTCCCCATGTTTTTTTGCCCCGGAGTCACCTAGTGCAG	10700 fluorescence intensity (a.u.)
TCCTTTTGCTTTCTTTCTTTTGTGTTTTTCAAATTTCTACCGGAGTCACCTAGTGCAG	9810 fluorescence intensity (a.u.)
ACCCGTCTCTGTTCATCTCCACATCTTGTCTTCTCGCTGTCGGAGTCACCTAGTGCAG	18100 fluorescence intensity (a.u.)
CCTCCCTCACCGTCTTCCGCCTCGCCATCTCCAGCTCCGACGGAGTCACCTAGTGCAG	10100 fluorescence intensity (a.u.)
CCTTCGATTGACCTCCTCATCCTCTTCCCCTGCTTTCTTTCGGAGTCACCTAGTGCAG	9720 fluorescence intensity (a.u.)
TTCATTTTCAATTCCCGTCCTCATTCTTCTTATGATATTTCGGAGTCACCTAGTGCAG	8930 fluorescence intensity (a.u.)
TATTTTTTGCATTTTGCTCCCTGATTTGAACTGTATTTCTCGGAGTCACCTAGTGCAG	8660 fluorescence intensity (a.u.)
CCGTATTTGAATATATGACGCCGTTGACTTTTTAACTAATCGGAGTCACCTAGTGCAG	17900 fluorescence intensity (a.u.)
CTACCTCTATATTTTAATTTTAATGTATGACGTCGTTGACCGGAGTCACCTAGTGCAG	11100 fluorescence intensity (a.u.)
TACGAGGAGGGCCCATGCGTCGGTGGGTAGGGTGAAAAGACGGAGTCACCTAGTGCAG	8690 fluorescence intensity (a.u.)
AAACCATGCGGCGCACGAGCCACTCGCACTCGCACTCGCACGGAGTCACCTAGTGCAG	9360 fluorescence intensity (a.u.)
GGAGTTTGGTTGGTTGGTGGTGTTCTTGACGGGGCATGGACGGAGTCACCTAGTGCAG	31200 fluorescence intensity (a.u.)
TTTTAATCTCATTTTTTTTAACGGTTTTGCTATAATTTTTCGGAGTCACCTAGTGCAG	8850 fluorescence intensity (a.u.)
CCTCCTTTGTTCTTGCTCCTCTTTGCACGCAAAGAATCGGCGGAGTCACCTAGTGCAG	9110 fluorescence intensity (a.u.)
ACTTGGTTCTTGCTCATCATCTTTCGCTTGCTCGTCAGCTCGGAGTCACCTAGTGCAG	8360 fluorescence intensity (a.u.)
CACTCGCCACCGCCGCCCACCCGCAACTGCCGCCGACTCCCGGAGTCACCTAGTGCAG	10800 fluorescence intensity (a.u.)

Sequence	binding signal
TTCATGGAGTCTACTACTCTACTCCCTCTATTTTCAAATACGGAGTCACCTAGTGCAG	9010 fluorescence intensity (a.u.)
GGAGGAGAGCTTGGTGGTGCGCTGATCGGCGGATGCGGGGCGGAGTCACCTAGTGCAG	8490 fluorescence intensity (a.u.)
TCTCGTTTCGTTCGTGTATCATGTTTTTTTTTGGGTCGCTCGGAGTCACCTAGTGCAG	8730 fluorescence intensity (a.u.)
GGGTTACGGCTGCAAGCTTGTTCTCTCCAGATGGGGAGTTCGGAGTCACCTAGTGCAG	10400 fluorescence intensity (a.u.)
TTTCATTTTTTTTTACCACCTCACCTTCTGTGTTTCTTTTCGGAGTCACCTAGTGCAG	9040 fluorescence intensity (a.u.)
CCTCTCCCTACTACTGTCGTATCGTCTCCTACCTCGCCTCCGGAGTCACCTAGTGCAG	8340 fluorescence intensity (a.u.)
CCGCCGAGTCACTGCTCTCGTTCTTATCCACACTGCCCGACGGAGTCACCTAGTGCAG	9120 fluorescence intensity (a.u.)
TTGCTTGTTGATTGATTCGTTTTTGTCAATTTTGAAGTTTCGGAGTCACCTAGTGCAG	8470 fluorescence intensity (a.u.)
CAATCTCTCTCTCTCTCTCTCTCGCTGCTGCTGCTCCTTCCGGAGTCACCTAGTGCAG	9770 fluorescence intensity (a.u.)
GTTGGGGAGCGCGGCGGGGCGTCGGAGGAGTTGACAGGAGCGGAGTCACCTAGTGCAG	8910 fluorescence intensity (a.u.)
GCATCGACCGCGCGCGTATACGTTAACGCTCACCTTTGTTCGGAGTCACCTAGTGCAG	9420 fluorescence intensity (a.u.)
GCTCTCTTCTCGCCGCCTCGGCCTCGCCGCCGTGGCCGCCCGGAGTCACCTAGTGCAG	9500 fluorescence intensity (a.u.)
GACAACGGTCAAATATGTGCTAAAAAGTCAACGGTATCAACGGAGTCACCTAGTGCAG	11600 fluorescence intensity (a.u.)
TTGGGTGGAGGATTTGGAATTTGACCGGTTGACTTAGGGTCGGAGTCACCTAGTGCAG	11900 fluorescence intensity (a.u.)
CTCCGTCGCTGACTGCAACCTCCACCCACACGGCACCCATCGGAGTCACCTAGTGCAG	8090 fluorescence intensity (a.u.)
CCGTGGTGGTACGCGCGCGCTGCGTACGTTTTTTTTTCTTCGGAGTCACCTAGTGCAG	9450 fluorescence intensity (a.u.)
AGCTGGCGGCTGGCGGGTGGTGGTGGTGGCTGGCGGCGGGCGGAGTCACCTAGTGCAG	13900 fluorescence intensity (a.u.)
GCAAAAGCCAAACTGAATTCCCGACGCGTGCGCGCGCGCACGGAGTCACCTAGTGCAG	8180 fluorescence intensity (a.u.)
ATCTCTAATTCTATTGGGTGCATGTATTGTACTATTTATTCGGAGTCACCTAGTGCAG	9280 fluorescence intensity (a.u.)
TGGTTTGGTTGTGGTAGATCTTTTTTACTTATTGCTACCACGGAGTCACCTAGTGCAG	15800 fluorescence intensity (a.u.)
GCTGGGAGGGAGGAGCGGGAGGCGGCGCGGCGCGTGGAGGCGGAGTCACCTAGTGCAG	8580 fluorescence intensity (a.u.)
ATTTTTTTTTGGCATAGTTTGTGTTCACTGCAAAAATCACCGGAGTCACCTAGTGCAG	9080 fluorescence intensity (a.u.)

Sequence	binding signal
ACCATTAACTTTTTCTTAATTCGTTTCACTATTTTTTTAACGGAGTCACCTAGTGCAG	9500 fluorescence intensity (a.u.)
CGGCGGAGGGAGGATCGGGGTGGGTGGCGCAGCGGCGACGCGGAGTCACCTAGTGCAG	11200 fluorescence intensity (a.u.)
GCCGCCGCCCGCCGCCGCCGAGACCGACCCGACCACGATGCGGAGTCACCTAGTGCAG	8960 fluorescence intensity (a.u.)
GGTTCAAATTAACTTTTCAATCTTGGCTGTGTTTGGATCCCGGAGTCACCTAGTGCAG	9630 fluorescence intensity (a.u.)
TCAGTTTTTGTTTGCAATGTTTGACCACTCGTCTTATTCACGGAGTCACCTAGTGCAG	18500 fluorescence intensity (a.u.)
GCAGCTCTACTGTTTTCCGCTTCCATCTTCTTCCTTTCTTCGGAGTCACCTAGTGCAG	16700 fluorescence intensity (a.u.)
GATTTGGGTTGAAATATGATATGGGTTGGATTGGTTTGGACGGAGTCACCTAGTGCAG	16100 fluorescence intensity (a.u.)
TTGCAGCTGTCCTCTCTACCTTAACCCTTTGACCAGTGCTCGGAGTCACCTAGTGCAG	9130 fluorescence intensity (a.u.)
TCCCTAAATATTTGACGCCATTGACTTTTTTAAACATGTTCGGAGTCACCTAGTGCAG	11200 fluorescence intensity (a.u.)
TGACTTTTTCTCACATGTTTGACCATTCGTCTTATTAAAACGGAGTCACCTAGTGCAG	12500 fluorescence intensity (a.u.)
CTAGTTGCTCCTAACTTGGCCTACTGTCCTCCATCTCCAACGGAGTCACCTAGTGCAG	9280 fluorescence intensity (a.u.)
CCATCATCTCTCGATCCATCTCCAGCAAGTTACCTATAAACGGAGTCACCTAGTGCAG	9580 fluorescence intensity (a.u.)
CTCGACCACACATATATGTTCGATACATTCCATATCTTCCCGGAGTCACCTAGTGCAG	10700 fluorescence intensity (a.u.)
GGCTGGTTTGGTTGGTTGAGAATACCTTTTCTTTTTCCTTCGGAGTCACCTAGTGCAG	29100 fluorescence intensity (a.u.)
GCTCCGTGGCACTATTTTTTTTTTACCGCGAATCCTCCAACGGAGTCACCTAGTGCAG	9550 fluorescence intensity (a.u.)
TCAGTCTGTACACGCCTACACCAGAGTCCAGTGGTCCTAACGGAGTCACCTAGTGCAG	8100 fluorescence intensity (a.u.)
AATTTTTTTTCAGCTGATCGCCACTTTATTCTTTTCATACCGGAGTCACCTAGTGCAG	10200 fluorescence intensity (a.u.)
TTCCTTTTTTTACGTGGCAACAGTTAGGGGTGGGCATTCGCGGAGTCACCTAGTGCAG	18400 fluorescence intensity (a.u.)
ATCGGGGTTGTTGTTTTTGTAGCTGCTTAAGCTTTTTATTCGGAGTCACCTAGTGCAG	14100 fluorescence intensity (a.u.)
GGAGAGATGCCATGCCGCGCTATGTTGTTCAACTTCAAACCGGAGTCACCTAGTGCAG	8400 fluorescence intensity (a.u.)
